Screens from PubChem BioAssay.
Rows were chosen to be rich in hits. Some 1.6% of all compounds tested hit in one or more screens of this group.
KCNQ2 inh: KCNQ2 (rat) channel inhibition; CHO-K1 KCNQ2, FluxOR thallium flux, 20 min; active compounds read low; actives 1.1% (n = 310,000); B-score at 10 µM; O88943;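 active means fluorescence ratio B-score at most minus 3 library SDs, with starting brightness B-score within 2 library SDs, cut at about -5.5 in these data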
KCNQ2 pot: KCNQ2 (rat) channel potentiation. B-score at 10 µM. actives 0.54% (n = 310,000). CHO-K1 KCNQ2, FluxOR thallium flux fluorescence; active compounds read high;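 active means fluorescence ratio B-score at least 3 SD of library B-scores, with initial fluorescence B-score within 3 of them, cut at about 5.3 in these data; same plate scores as AID 2156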;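 further: B-score of peak minus minimum over baseline fluorescence ratio after K+ and Tl+ stimulus; positive B-score means potentiation of KCNQ2 with more thallium influx and brighter signal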
Kir21 conf inh: confirmation of mouse Kir2.1 potassium channel inhibitors. AID 2032. actives 41% (n = 2,300). shares compounds with KCNQ2 pot. Tl flux remaining, % of negative control (active compounds read low), % at 10 µM. Kir2.1-expressing cells, FluxOR thallium flux fluorescence; active compounds read low;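 active means Primary-screen hit whose thallium flux fell at least 3 control SD below untreated wells in both duplicates, with normal baseline fluorescence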;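 further: 0% = blank wells without stimulus and 100% = stimulated no-compound controls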
Target sequence (P35561 whole entry, looked up): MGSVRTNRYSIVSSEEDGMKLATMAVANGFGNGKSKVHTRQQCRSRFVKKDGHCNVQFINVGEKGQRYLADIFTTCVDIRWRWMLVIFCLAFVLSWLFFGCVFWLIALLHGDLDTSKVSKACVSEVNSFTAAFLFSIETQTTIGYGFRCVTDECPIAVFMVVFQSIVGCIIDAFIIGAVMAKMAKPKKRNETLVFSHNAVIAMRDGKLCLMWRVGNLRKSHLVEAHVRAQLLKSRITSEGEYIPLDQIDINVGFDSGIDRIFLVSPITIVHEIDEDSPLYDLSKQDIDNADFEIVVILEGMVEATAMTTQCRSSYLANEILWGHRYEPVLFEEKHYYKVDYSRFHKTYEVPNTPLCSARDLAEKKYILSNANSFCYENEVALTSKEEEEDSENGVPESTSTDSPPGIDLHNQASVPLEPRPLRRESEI
HEK293 Tl flux: counter-screen for Kir2.1 inhibitors: effect in parental HEK293 cells. shares compounds with KCNQ2 pot. FluxOR thallium flux fluorescence; 0% = unstimulated blank wells. FluxOR signal as % of negative control (100 = no effect), % at 10 µM. actives 19% (n = 2,300);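 active means dye signal at least 3 control SD above or below untreated wells in both duplicates, raw fluorescence within 3, either direction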;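 further: percent is based on the flux ratio of peak minus minimum fluorescence over baseline F0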
CHO-K1 Tl ctr: parental CHO-K1 activity in KCNQ2 potentiator counter-screen; shares compounds with KCNQ2 pot; parental CHO-K1 cells, FluxOR thallium flux fluorescence; zero = vehicle mean+3SD, 100% = vehicle-minus-blank window; activity increase over 3SD of controls, % at 10 µM; actives 43% (n = 1,200); AID 2282;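 active means signal rise of at least 3 SD above the untreated control mean, in both duplicate wells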;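 further: counter screen of KCNQ2 potentiator hits so any rise reflects channel-independent effects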
KCNQ1 sel pot: tests whether KCNQ2 potentiators also act on human KCNQ1 | shares compounds with KCNQ2 pot | CHO KCNQ1 stable, FluxOR thallium flux fluorescence; beyond 3SD, as % of vehicle-control signal | activation over 3SD threshold, % at 10 µM | actives 28% (n = 1,200);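 active means fluorescence ratio rise of at least 3 SD of vehicle wells above their mean, in both replicate wells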;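 further: 0% = vehicle mean plus 3 SD and 100% = vehicle minus unstimulated blank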
KCNQ2 pot conf: rat KCNQ2 channel potentiator confirmation | shares compounds with KCNQ2 pot | CHO-KCNQ2 cells, FluxOR thallium flux fluorescence | potentiation, less the hit threshold, % at 10 µM | actives 68% (n = 1,200);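 active means fluorescence ratio rising 3 SD or more over the vehicle control mean in both replicates, plus primary screen hit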;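 further: peak minus minimum thallium fluorescence divided by baseline after K/Tl stimulus; 0% = vehicle mean plus 3 SD and 100% = vehicle minus unstimulated blank difference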
Kir21 spec: selectivity of KCNQ2 potentiators: effect on mouse Kir2.1. shares compounds with KCNQ2 pot. HEK293 Kir2.1, FluxOR thallium flux fluorescence. activity over 3SD threshold, % at 10 µM. actives 2% (n = 1,200);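 active means fluorescence ratio rise of at least 3 SD above the vehicle-control mean, seen in both replicates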;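 further: 0% = vehicle mean plus 3 SD and 100% = vehicle minus no-stimulus blank window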
KCNQ2 W236L pot: KCNQ2 potentiators acting on retigabine-insensitive rat KCNQ2 W236L mutant. actives 10% (n = 940). current increase over 3SD of negative controls (%), active compounds read high, % at 25 µM. shares compounds with KCNQ2 pot. CHO KCNQ2-W236L, automated patch clamp current;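 active means current increase at least 3 SD of the untreated controls above them in both duplicate recordings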
Numbers without * were called inactive; i = inactive; . = not tested or not shown.

SMILES	KCNQ2 inh	KCNQ2 pot	Kir21 conf inh	HEK293 Tl flux	others
O=C1NC2=C(C(=O)CCC2)C(c2ccc(OC(F)F)cc2)N1 (stereo not drawn)	i	0.95	.	.
Cc1nnc(SC/C=C/c2ccccc2)n(N)c1=O	i	1.5	.	.
Cc1cc(C)cc(N2C(=O)CSC2c2ccccn2)c1 (stereo not drawn)	i	.	.	.
CCOc1ccc(CN2CCN(Cc3nc4c(s3)CCCC4)CC2CCO)cc1 (stereo not drawn)	i	1	.	.
Cc1ccccc1Nc1nc(N)nc(CSc2ccc(F)cc2)n1	i	.	.	.
CCOc1ccc(NC(=O)Cc2ccc(NC3=NC4CS(=O)(=O)CC4S3)cc2)cc1 (stereo not drawn)	i	17*	i	i	CHO-K1 Tl ctr=8.6*;KCNQ1 sel pot=-18;KCNQ2 pot conf=-18;Kir21 spec=-30
CC(C)(C)OC(=O)NCCc1nnc(SCC(=O)c2ccc(Cl)cc2)o1	i	.	.	.
CC(NCc1cc(Br)ccc1OCC(=O)NCc1ccccc1)c1ccccc1 (stereo not drawn)	i	.	43%*	i
COc1ccccc1N1CCN(C(=O)c2cc(=O)c3ccc(C)cc3o2)CC1	i	0.17	.	.
COc1ccc2oc(C(=O)OCC(=O)NCCc3ccccc3)c(C)c2c1	i	0.22	.	.
CC1CC(NC(=O)CC#N)CC(C)(C)C1 (stereo not drawn)	i	.	.	.
O=C(Nc1cccc(Cl)c1Cl)C1CCCC1	i	.	.	.
O=C(Nc1ccc(OCc2ccccc2)cc1)c1cccnc1	i	0.6	.	.
COc1cccc(CNc2cccc3cccnc23)c1O	i	.	.	.
CCCN1C(=O)c2ccccc2NC1c1ccc(Cl)c(Cl)c1 (stereo not drawn)	i	.	.	.
CC(=O)Nc1ccc(NC(=O)CSc2ncc(C(=O)Nc3ccc(F)cc3)c(=O)n2C)cc1	i	.	.	.
Cc1ccc(S(=O)(=O)NCCSCc2ccccc2)cc1	i	.	64%*	i
Cc1cccc(OCC(=O)NCC(=O)N/N=C/c2cc(Br)cc(Br)c2O)c1	i	10*	i	i	CHO-K1 Tl ctr=6.9*;KCNQ1 sel pot=0.7*;KCNQ2 pot conf=-12;Kir21 spec=-27
COc1ccc(-c2csc(NC(=S)NC(=O)c3cccs3)n2)cc1OC	i	3.2	.	.
CSCCC(NC(=O)C1CCC(C)CC1)C(=O)NCCN1CCC(C)CC1 (stereo not drawn)	i	.	.	.
COc1ccc(NS(=O)(=O)c2cccc(C(=O)N3CCN(c4ccccc4O)CC3)c2)cc1	i	0.03	.	.
Cc1ccc(SCc2c(C#N)c3ccccc3n2C)cc1	i	.	i	i
CCCOc1ccc(C(=O)NNC(=S)NC(C)=O)cc1	i	0.83	.	.
CCOC(=O)COc1ccccc1C1Nc2ccccc2C(=O)N1c1cccc(Cl)c1 (stereo not drawn)	i	.	.	.
O=C(NC(=S)NCc1ccccc1)c1ccc(Br)o1	i	13*	i	330%*	CHO-K1 Tl ctr=-11;KCNQ1 sel pot=-19;KCNQ2 pot conf=53*;Kir21 spec=-31;KCNQ2 W236L pot=i
SMILES	KCNQ2 inh	KCNQ2 pot	Kir21 conf inh	HEK293 Tl flux	others
CCn1c(COc2cccc(OC)c2)nnc1SCC(=O)Nc1cc(OC)ccc1OC	i	.	.	.
CC1CCCC(NC(=S)Nc2cccc(S(=O)(=O)N(C)C)c2)C1C (stereo not drawn)	i	1.8	.	.
Cc1cc(C)c2oc(C(=O)N3CCN(Cc4ccccc4)CC3)cc(=O)c2c1	i	0.99	.	.
C=CCn1c(Cc2cccs2)nnc1SCC(=O)Nc1cc(OC)cc(OC)c1	i	.	.	.
CC(C)(C)c1ccccc1OCC(=O)Nc1ccccc1C(=O)NCc1cccnc1	i	2.3	77%*	i
C/C(=N/Nc1ccccc1[N+](=O)[O-])c1ccc(C)c([N+](=O)[O-])c1	i	0.55	.	.
COc1cccc(OC)c1OCCOc1ccccc1OC(C)C	i	.	41%*	i
COc1cc(-c2cc(C(=O)Nc3ccc(N4CCOCC4)cc3)c3ccccc3n2)cc(OC)c1OC	i	.	.	.
CCOc1cccc(CNCCO)c1OCc1ccc(Cl)cc1	i	0.75	.	.
Cc1ccc(/C=C/C(=O)NC(=S)Nc2ccc(S(=O)(=O)Nc3cc(C)on3)cc2)cc1	i	.	.	.
COc1ccc(CN2CCCC(C(=O)c3ccc4c(c3)OCO4)C2)c(F)c1 (stereo not drawn)	i	.	56%*	i
CS(=O)(=O)N(CC(=O)Nc1ccccc1Sc1ccccc1)c1cccc(Br)c1	i	18*	i	i	CHO-K1 Tl ctr=-8;KCNQ1 sel pot=-6;KCNQ2 pot conf=1.7*;Kir21 spec=-40;KCNQ2 W236L pot=i
O=C(Nc1ccccc1)C1CCCN1S(=O)(=O)c1ccc(Br)cc1 (stereo not drawn)	i	.	.	.
O=C(O)c1ccccc1NC(=O)C(c1ccccc1)c1ccccc1	i	1.4	.	.
Cc1ccc(S(=O)(=O)c2c(N)n(NC(=O)c3ccccc3C)c3nc4ccccc4nc23)cc1	i	5.3	i	i	CHO-K1 Tl ctr=98*;KCNQ1 sel pot=-8;KCNQ2 pot conf=-3;Kir21 spec=-39;KCNQ2 W236L pot=i
CCc1ccc(C(C)NC(=O)/C=C/c2ccc(Br)cc2)cc1 (stereo not drawn)	i	8.7*	i	i	CHO-K1 Tl ctr=-15;KCNQ1 sel pot=-15;KCNQ2 pot conf=24*;Kir21 spec=-28;KCNQ2 W236L pot=i
CN(C(=O)COc1cc(=O)n(C)c2ccccc12)c1ccc(Cl)cc1	i	.	.	.
O=[N+]([O-])c1ccc(S(=O)(=O)c2ccccc2)nc1	-5.9*	-5.9	i	70%*
O=C(NNc1ccc([N+](=O)[O-])cc1)C1CC2CCCC(C1)C2=O (stereo not drawn)	i	0.7	.	.
COc1ccccc1-c1c(C)oc2cc(OC(=O)c3ccco3)ccc2c1=O	i	0.01	70%*	i
Cc1csc(N2CCCC2c2nc3cc(Cl)c(N4CCCCC4)cc3n2CCOCCO)n1 (stereo not drawn)	i	1.4	.	.
CCOc1ccc(CCNC(=O)CCNS(=O)(=O)c2ccc3c(c2)CCN3C(C)=O)cc1OCC	i	.	.	.
COc1cccc(C(=O)N2CCN(C(=O)C3COc4ccccc4O3)CC2)c1 (stereo not drawn)	i	.	.	.
CCn1c(=S)[nH]c2c(c1=O)C(C)(C)Cc1ccccc1-2	i	12*	i	288%*	CHO-K1 Tl ctr=4.3*;KCNQ1 sel pot=-15;KCNQ2 pot conf=28*;Kir21 spec=-23;KCNQ2 W236L pot=i
COc1ccc(CCNC(=O)CCn2c(=O)c3cccn3c3cccnc32)cc1OC	i	0.68	.	.
CCOc1ccc(N(CC(=O)Nc2cc(C)ccc2C)S(=O)(=O)c2c(C)[nH]c(=O)[nH]c2=O)cc1	i	.	.	.
